# Source: ChEMBL document CHEMBL3988442, “University of Dundee, Small-Polar-MMV Screening Library” (2021)
# For some assays here: Entries with a potency or affinity are not part of this list.
# What was measured:
# Parameters in all cases: scale not given: direction of the effect not stated beside the values
# [1] = biological target: Protein translocase subunit SecA (Escherichia coli (strain K12)) (UniProt P10408); assay: Assay to Identify E. coli SecA ATPase Inhibitors; type: functional; details: 30 µM
# Chain of Protein translocase subunit SecA (Escherichia coli (strain K12)) (P10408 whole entry): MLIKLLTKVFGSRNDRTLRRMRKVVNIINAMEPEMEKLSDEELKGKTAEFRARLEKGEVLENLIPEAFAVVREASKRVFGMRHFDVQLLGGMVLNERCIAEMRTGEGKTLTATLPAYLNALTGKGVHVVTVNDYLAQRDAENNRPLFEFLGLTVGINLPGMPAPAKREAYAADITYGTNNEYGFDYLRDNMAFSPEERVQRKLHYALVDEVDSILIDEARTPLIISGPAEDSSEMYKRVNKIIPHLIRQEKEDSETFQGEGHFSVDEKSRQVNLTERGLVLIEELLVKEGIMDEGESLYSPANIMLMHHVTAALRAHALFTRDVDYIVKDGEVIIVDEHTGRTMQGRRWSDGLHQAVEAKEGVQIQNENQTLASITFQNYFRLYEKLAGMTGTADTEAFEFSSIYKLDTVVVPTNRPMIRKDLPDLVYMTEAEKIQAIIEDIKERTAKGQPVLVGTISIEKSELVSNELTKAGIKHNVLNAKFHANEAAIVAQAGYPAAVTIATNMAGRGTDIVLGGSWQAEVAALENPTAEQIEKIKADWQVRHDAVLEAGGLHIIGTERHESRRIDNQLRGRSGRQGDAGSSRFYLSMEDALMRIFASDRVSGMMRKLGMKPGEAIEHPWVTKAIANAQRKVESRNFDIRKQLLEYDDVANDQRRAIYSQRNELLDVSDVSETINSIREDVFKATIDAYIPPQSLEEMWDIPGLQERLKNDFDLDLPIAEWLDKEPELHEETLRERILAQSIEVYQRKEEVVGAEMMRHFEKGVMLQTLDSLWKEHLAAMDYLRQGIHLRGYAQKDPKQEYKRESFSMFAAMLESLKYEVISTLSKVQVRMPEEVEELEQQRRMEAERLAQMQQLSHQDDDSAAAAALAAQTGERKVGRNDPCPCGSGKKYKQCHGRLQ
# [2] = biological target: T1, Ubiquitin-activating enzyme e1, putative (Leishmania donovani (strain BPK282A1)) (UniProt E9BSI1); assay: Leishmania donovani Ubiquitin Activating Enzyme (LdE1); type: functional; details: 30 µM
# T1 sequence (whole entry): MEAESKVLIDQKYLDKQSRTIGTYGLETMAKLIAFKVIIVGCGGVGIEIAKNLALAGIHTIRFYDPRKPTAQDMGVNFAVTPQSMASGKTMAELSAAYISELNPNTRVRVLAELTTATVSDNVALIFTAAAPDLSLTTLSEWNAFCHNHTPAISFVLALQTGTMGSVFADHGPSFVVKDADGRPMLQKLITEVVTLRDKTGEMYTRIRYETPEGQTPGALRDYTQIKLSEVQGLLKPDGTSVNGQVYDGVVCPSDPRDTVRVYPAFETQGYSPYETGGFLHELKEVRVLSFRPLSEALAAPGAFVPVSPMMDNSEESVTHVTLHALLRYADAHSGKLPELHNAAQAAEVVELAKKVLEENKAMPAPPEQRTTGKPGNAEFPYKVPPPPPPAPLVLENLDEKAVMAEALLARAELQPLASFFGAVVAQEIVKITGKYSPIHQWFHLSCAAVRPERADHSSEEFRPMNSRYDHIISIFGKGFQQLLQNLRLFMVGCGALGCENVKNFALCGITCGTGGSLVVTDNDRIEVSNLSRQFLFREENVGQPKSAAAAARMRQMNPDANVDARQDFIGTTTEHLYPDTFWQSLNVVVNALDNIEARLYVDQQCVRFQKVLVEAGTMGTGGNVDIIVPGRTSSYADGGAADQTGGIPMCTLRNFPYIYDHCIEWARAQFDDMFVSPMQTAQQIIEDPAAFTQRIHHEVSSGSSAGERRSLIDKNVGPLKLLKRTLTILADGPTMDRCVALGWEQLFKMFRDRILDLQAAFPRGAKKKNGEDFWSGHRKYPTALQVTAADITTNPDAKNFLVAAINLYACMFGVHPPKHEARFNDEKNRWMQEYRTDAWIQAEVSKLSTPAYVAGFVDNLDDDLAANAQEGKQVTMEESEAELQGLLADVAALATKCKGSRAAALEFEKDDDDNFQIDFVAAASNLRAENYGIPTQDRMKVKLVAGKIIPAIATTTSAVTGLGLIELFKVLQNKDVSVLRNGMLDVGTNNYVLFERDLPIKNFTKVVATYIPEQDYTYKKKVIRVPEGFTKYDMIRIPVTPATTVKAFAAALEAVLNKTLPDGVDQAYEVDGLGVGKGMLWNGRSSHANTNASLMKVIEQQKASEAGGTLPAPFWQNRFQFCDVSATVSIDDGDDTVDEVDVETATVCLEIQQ
# [3] = biological target: AMP-activated protein kinase, AMPK (Homo sapiens) (UniProt P54646+O43741+P54619+Q9UGJ0+Q9Y478+Q13131+Q9UGI9); assay: AMP-dependent Kinase enzyme assay. An in vitro enzyme assay that detects ADP turnover that is directly proportional to AMPK activity. This uses naive AMPK that is activated during the assay with MK-8722; type: functional; details: 30 µM
# [4] = biological target: Sialic acid-binding Ig-like lectin 9 (Homo sapiens) (UniProt Q9Y336); assay: Hs-Siglec9 ALPHAscreen SOP 20170721; details: 10 µM
# Chain of Sialic acid-binding Ig-like lectin 9 (Homo sapiens) (Q9Y336 whole entry): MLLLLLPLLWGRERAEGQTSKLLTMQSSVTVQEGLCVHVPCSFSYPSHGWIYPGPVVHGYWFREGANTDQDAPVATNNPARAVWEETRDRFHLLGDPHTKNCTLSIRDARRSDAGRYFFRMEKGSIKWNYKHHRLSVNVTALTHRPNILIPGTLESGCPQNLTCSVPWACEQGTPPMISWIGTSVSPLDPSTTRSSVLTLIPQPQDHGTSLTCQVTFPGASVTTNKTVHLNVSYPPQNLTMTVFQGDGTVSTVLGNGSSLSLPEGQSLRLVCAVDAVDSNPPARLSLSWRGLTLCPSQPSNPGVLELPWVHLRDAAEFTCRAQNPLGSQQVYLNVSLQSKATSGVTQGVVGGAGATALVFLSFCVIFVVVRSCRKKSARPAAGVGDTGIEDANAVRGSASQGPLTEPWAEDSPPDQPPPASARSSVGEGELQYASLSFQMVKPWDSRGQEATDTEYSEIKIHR
# Trypanosoma cruzi = assay: Trypanosoma cruzi phosphomannomutase and mannose-1-phosphate guanylyltransferase assay; type: functional; details: 10 µM
# [5] = biological target: T2, Arginase-2, mitochondrial (Homo sapiens) (UniProt P78540); assay: in vitro enzyme assay to detect the production of urea directly proportional to the activity of Arginase II; type: functional; details: 33.3 µM; note: in the data most compounds retested in dose-response had high values
# T2 sequence (whole entry): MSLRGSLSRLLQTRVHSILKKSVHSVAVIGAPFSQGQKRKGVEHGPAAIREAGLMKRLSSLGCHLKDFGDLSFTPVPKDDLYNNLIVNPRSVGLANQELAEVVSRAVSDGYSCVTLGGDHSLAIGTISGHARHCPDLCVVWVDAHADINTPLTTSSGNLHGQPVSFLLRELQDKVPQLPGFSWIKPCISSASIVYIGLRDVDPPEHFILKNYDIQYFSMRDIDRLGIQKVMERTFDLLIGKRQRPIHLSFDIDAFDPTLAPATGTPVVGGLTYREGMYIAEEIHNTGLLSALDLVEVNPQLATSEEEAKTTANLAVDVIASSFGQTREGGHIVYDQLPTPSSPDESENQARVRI
# [6] = biological target: T3, Proteasome subunit beta (Trypanosoma cruzi) (UniProt O96673); assay: Trypanosoma cruzi proteasome chymotrypsin-like activity (TcProtChymo) assay.; note: in the data most compounds retested in dose-response had high values; type: functional; details: 9.37 µM
# T3 sequence (whole entry): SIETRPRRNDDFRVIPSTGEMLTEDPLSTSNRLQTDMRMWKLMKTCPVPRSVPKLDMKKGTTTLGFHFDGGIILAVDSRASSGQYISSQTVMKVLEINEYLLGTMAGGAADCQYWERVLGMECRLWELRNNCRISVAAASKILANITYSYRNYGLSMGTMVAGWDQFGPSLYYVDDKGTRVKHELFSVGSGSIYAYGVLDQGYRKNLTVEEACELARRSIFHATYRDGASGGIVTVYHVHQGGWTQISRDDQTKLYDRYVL
# Homo sapiens = organism: Homo sapiens; assay: To identify inhibition of the IFN signalling (Jak-Stat) pathway via expression of an eGFP reporter gene under the control of an IFN-stimulated response element (ISRE) containing MxA promoter.; type: functional; details: 30 µM
# [7] = biological target: T4, Tyrosyl-tRNA synthetase, putative (Trypanosoma cruzi (strain CL Brener)) (UniProt Q4DSP6); assay: Trypanosoma cruzi tyrosyl tRNA synthetase (TcYRS) _High Tyrosine SOP; type: functional; details: 30 µM; note: in the data most compounds retested in dose-response had high values
# T4 sequence (whole entry): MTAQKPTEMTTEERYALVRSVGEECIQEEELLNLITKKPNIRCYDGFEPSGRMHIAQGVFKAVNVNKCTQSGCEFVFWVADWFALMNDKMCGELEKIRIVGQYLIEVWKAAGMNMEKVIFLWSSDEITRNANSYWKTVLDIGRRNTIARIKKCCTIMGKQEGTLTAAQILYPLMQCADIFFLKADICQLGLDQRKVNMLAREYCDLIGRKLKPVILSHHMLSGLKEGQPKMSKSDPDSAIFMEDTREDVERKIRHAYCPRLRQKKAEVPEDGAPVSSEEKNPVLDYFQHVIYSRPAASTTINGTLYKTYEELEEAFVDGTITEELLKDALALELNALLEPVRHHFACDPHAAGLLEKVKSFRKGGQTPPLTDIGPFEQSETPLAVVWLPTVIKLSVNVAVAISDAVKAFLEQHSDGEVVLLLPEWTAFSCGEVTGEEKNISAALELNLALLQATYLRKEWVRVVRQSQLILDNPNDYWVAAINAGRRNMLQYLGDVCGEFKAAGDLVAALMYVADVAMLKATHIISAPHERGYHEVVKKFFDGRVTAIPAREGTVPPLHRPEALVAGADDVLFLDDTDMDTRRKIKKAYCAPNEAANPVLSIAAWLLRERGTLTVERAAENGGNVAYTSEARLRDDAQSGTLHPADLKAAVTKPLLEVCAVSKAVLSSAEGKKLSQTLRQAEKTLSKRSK
# [8] = biological target: T4, Tyrosyl-tRNA synthetase, putative (Trypanosoma cruzi (strain CL Brener)); assay: Trypanosoma cruzi tyrosyl tRNA synthetase (TcYRS) SOP; type: functional; details: 30 µM
# [9] = biological target: Chromo domain-containing protein 1 (Saccharomyces cerevisiae (strain ATCC 204508 / S288c) (Baker's yeast)) (UniProt P32657); assay: ScCHD-1 Enzyme Inhibition Assay; type: functional; details: 30 µM; note: in the data most compounds retested in dose-response had high values
# Chain of Chromo domain-containing protein 1 (Saccharomyces cerevisiae (strain ATCC 204508 / S288c) (Baker's yeast)) (P32657 whole entry, the tested form may be a part): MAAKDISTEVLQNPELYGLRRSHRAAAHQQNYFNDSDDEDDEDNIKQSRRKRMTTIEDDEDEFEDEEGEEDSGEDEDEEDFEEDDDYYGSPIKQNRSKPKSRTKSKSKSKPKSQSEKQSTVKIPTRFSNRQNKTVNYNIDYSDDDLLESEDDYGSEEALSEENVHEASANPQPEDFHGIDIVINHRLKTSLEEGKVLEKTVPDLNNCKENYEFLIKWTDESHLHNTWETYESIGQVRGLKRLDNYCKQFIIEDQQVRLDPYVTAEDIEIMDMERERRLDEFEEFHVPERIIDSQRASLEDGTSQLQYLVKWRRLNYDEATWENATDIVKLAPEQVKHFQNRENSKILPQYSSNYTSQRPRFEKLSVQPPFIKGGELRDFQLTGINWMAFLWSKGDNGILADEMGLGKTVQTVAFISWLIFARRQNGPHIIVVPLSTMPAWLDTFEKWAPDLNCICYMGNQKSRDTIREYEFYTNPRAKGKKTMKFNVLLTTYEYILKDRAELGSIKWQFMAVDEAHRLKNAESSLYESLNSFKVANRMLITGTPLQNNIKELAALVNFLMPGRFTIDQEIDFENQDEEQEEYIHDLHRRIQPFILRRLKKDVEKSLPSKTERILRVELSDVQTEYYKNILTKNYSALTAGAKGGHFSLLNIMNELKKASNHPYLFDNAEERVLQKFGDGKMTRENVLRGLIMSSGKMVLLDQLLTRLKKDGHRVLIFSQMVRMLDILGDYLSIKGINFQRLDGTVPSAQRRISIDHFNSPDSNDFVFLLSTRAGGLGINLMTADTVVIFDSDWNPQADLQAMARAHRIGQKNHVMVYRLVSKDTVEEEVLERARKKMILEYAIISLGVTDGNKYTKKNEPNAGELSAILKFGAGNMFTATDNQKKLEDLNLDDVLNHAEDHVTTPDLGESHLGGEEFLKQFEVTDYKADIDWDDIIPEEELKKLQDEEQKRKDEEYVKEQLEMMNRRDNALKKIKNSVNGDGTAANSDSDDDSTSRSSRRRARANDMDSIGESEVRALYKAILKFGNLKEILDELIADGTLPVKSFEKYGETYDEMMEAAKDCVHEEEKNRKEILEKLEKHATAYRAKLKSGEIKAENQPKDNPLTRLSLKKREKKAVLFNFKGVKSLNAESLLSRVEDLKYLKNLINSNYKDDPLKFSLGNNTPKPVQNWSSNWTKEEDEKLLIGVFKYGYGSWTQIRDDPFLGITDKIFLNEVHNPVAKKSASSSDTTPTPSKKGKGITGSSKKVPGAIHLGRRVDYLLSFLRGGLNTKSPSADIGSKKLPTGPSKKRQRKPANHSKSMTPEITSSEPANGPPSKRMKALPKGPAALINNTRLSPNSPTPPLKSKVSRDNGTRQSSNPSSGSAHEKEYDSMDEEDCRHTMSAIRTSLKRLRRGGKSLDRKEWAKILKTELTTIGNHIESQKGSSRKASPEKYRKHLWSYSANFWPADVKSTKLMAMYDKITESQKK
SMILES,Percent Effect [1],Percent Effect [2],Percent Effect [3],Percent Effect [4],Percent Effect (Trypanosoma cruzi),Percent Effect [5],Percent Effect [6],Percent Effect (Homo sapiens),Percent Effect [7],Percent Effect [8],Percent Effect [9]
CC(=O)N(Cc1ncc(C)o1)C1CCN(Cc2noc(C)n2)C1 (stereo not given),-3.16%,26%,-5.5%,-2.16%,6.76%,-3.16%,11.9%,1.88%,8.57%,30.6%,2.25%
Cn1ncc2c1CCCC2NCc1cc(Br)cs1 (stereo not given),-0.998%,13%,0.777%,-1.41%,3.82%,2.74%,21.4%,5.32%,7.62%,11.8%,-8.68%
O=C(NCc1ccc(OCC2CC2)nc1)c1c(F)cccc1F,-0.518%,2.63%,4.21%,-0.689%,-5.16%,-11.8%,15.1%,11.7%,3.19%,7.79%,-4.74%
COCCC(=O)N1CCC(c2noc3nc(C)cc(C(F)(F)F)c23)CC1,-0.633%,6.76%,7.83%,4.3%,-6.13%,-2.55%,13.1%,8.05%,2.15%,6.49%,9.94%
Cc1noc([C@@H]2C[C@H]3OCC[C@H]3N(S(=O)(=O)c3cccnc3)C2)n1,-2.85%,11%,-6.86%,6.79%,5.75%,-5.19%,4.02%,-3.51%,3.12%,11.1%,-6.9%
CC(C(=O)NCCOc1ccc2c(c1)OCO2)n1cncn1 (stereo not given),-1.18%,20.2%,-6.18%,-3.69%,-2.17%,6.08%,11.6%,-12.4%,6.4%,13.9%,-2.77%
COc1ccnc(N2CCN(C(=O)CN3CCCC3=O)CC2)n1,-4.51%,18.4%,-5.08%,-0.685%,2.52%,2.88%,7.02%,2.97%,8.37%,25.9%,-11.5%
CC(C)c1cc(NCC(O)CO)n2nccc2n1 (stereo not given),-2.58%,8.11%,0.503%,25.3%,3.48%,11.9%,19.3%,9%,1.59%,12.2%,-9.93%
CC(=O)Nc1nc(CN2CCOC(Cn3cc(C)cn3)C2)cs1 (stereo not given),-2.79%,15.6%,9.13%,-6.5%,0.0979%,0.21%,19.5%,2.79%,3.81%,21.2%,-20.4%
CC(C)(C)c1cnc(CN2CCC(c3ccnn3CCO)CC2)o1,-2.61%,2.53%,7.52%,9.51%,7.46%,-3.42%,-3.69%,20.2%,3.45%,11.4%,-1.55%
